Legend:
Test in all cases: log2 ratio of Biotin-Ahx-Ub-VS probe labelling (fragment/DMSO); higher = less target engagement (more negative = stronger competition), active = hit call of the paper (q ≤ 0.05, log2 ratio ≤ -1)
Conditions in all cases: compound concentration: 200 uM; treatment time: 3 h
[1] = biological target: T1, ALG13 (UniProt Q9NP73)
T1 sequence (whole entry): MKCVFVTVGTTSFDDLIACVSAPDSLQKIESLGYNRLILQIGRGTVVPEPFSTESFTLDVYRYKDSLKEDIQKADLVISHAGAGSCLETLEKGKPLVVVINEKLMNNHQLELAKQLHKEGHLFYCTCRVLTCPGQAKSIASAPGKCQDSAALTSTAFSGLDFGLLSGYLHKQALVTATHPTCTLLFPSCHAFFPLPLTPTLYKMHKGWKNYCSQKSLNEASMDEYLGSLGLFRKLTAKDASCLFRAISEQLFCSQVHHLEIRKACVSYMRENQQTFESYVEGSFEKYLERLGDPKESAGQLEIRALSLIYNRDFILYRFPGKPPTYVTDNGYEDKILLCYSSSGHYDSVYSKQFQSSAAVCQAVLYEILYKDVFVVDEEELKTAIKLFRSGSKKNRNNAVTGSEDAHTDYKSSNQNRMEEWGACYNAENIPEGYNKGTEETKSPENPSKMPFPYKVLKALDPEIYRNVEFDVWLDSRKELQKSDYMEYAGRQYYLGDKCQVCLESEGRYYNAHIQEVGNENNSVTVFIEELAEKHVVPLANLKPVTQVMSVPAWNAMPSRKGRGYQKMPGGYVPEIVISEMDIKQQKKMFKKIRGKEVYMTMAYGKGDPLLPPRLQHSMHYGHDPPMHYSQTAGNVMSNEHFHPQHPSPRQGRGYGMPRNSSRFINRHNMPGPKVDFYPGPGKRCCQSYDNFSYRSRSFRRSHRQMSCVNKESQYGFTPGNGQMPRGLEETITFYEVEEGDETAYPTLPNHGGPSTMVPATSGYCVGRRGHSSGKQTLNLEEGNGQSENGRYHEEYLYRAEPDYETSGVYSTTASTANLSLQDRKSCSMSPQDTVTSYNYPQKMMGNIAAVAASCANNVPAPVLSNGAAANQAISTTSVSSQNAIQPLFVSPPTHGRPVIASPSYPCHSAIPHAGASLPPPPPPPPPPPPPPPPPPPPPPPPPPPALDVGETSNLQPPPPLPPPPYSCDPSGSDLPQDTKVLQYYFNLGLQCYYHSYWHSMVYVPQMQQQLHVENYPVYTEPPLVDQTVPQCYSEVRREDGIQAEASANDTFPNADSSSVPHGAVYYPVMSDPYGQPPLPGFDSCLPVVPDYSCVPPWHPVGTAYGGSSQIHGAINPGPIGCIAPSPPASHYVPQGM
Summary of the method: (§1)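 In triplicate, 495 µg of HEK293T lysate per sample was incubated with fragment at 200 µM or vehicle for 3 h. Biotin-Ahx-Ub-VS was then added to 0.5 µM final for 1 h, and labelled DUBs were captured with NeutrAvidin, digested with LysC and trypsin, and measured by diaPASEF LC-MS/MS. Data are average log2 fragment/vehicle ratios by unpaired t-test from global-median-normalised Spectronaut label-free quantities, restricted to proteins with ≥2 unique peptides.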

[2] = biological target: ATXN3 (UniProt P54252)
Summary of the method: as §1

[3] = biological target: T2, BAP1 (UniProt Q92560)
T2 sequence (whole entry): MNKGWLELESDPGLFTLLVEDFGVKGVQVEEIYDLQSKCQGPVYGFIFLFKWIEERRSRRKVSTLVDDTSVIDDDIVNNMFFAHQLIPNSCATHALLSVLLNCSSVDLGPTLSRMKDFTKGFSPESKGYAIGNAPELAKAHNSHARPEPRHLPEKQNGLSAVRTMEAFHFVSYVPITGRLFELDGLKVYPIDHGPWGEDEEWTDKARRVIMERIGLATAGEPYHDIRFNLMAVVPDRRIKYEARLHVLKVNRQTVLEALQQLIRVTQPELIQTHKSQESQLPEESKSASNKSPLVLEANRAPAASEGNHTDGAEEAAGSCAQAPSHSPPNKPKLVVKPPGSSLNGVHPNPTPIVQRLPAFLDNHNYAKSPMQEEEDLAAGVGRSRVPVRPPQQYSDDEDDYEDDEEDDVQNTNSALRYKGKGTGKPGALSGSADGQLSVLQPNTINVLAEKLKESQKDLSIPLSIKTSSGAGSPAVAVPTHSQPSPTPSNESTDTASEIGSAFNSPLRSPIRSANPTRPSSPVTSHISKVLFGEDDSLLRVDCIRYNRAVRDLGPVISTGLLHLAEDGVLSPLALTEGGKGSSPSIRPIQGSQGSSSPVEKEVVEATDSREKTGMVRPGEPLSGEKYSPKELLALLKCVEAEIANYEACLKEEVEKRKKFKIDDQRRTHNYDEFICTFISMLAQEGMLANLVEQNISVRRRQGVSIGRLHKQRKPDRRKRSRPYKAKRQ
Summary of the method: as §1

[4] = biological target: EIF3F (UniProt O00303)
Summary of the method: as §1

[5] = biological target: EIF3H (UniProt O15372)
Summary of the method: as §1

[6] = biological target: T3, FAM105A (UniProt Q9NUU6)
T3 sequence (whole entry): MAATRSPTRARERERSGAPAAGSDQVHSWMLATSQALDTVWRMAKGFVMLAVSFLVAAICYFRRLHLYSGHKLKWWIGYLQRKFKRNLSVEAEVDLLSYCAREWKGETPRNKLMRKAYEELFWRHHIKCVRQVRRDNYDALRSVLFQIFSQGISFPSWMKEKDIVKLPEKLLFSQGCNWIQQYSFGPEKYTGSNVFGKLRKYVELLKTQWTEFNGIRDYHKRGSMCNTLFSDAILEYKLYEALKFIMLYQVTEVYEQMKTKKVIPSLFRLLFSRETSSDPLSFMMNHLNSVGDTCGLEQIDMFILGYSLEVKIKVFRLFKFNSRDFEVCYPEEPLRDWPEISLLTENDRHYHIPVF
Summary of the method: as §1

[7] = biological target: OTUB1 (UniProt Q96FW1)
Summary of the method: as §1

[8] = biological target: T4, OTUD4 (UniProt Q01804)
T4 sequence (whole entry): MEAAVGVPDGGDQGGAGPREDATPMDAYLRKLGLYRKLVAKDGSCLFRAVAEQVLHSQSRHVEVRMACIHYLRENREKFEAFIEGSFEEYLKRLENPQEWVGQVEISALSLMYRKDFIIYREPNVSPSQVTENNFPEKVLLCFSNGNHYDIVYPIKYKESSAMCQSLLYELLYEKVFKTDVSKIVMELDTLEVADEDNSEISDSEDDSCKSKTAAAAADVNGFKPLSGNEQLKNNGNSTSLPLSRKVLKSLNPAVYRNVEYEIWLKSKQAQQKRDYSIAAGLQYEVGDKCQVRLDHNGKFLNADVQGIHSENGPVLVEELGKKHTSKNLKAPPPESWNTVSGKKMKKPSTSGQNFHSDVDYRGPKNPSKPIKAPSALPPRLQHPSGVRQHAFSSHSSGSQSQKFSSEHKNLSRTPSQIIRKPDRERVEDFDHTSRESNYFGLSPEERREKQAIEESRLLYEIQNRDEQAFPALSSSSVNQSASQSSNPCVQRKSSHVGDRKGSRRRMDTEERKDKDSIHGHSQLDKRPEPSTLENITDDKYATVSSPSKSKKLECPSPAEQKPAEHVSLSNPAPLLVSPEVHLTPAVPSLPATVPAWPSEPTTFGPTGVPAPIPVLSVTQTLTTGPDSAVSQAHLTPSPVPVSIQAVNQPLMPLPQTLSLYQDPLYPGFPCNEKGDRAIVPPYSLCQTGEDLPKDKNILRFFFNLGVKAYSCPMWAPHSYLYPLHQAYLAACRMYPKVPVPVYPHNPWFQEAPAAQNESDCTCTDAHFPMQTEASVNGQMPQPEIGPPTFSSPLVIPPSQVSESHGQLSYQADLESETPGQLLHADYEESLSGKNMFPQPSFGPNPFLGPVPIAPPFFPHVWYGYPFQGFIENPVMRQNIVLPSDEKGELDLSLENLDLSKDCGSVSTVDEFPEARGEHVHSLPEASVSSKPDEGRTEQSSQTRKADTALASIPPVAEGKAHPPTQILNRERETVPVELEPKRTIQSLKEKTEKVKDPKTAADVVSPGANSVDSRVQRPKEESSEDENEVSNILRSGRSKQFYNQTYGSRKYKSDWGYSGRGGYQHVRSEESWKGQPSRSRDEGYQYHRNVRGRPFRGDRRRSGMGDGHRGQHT
Summary of the method: as §1

[9] = biological target: T5, OTUD5 (UniProt Q96G74)
T5 sequence (whole entry): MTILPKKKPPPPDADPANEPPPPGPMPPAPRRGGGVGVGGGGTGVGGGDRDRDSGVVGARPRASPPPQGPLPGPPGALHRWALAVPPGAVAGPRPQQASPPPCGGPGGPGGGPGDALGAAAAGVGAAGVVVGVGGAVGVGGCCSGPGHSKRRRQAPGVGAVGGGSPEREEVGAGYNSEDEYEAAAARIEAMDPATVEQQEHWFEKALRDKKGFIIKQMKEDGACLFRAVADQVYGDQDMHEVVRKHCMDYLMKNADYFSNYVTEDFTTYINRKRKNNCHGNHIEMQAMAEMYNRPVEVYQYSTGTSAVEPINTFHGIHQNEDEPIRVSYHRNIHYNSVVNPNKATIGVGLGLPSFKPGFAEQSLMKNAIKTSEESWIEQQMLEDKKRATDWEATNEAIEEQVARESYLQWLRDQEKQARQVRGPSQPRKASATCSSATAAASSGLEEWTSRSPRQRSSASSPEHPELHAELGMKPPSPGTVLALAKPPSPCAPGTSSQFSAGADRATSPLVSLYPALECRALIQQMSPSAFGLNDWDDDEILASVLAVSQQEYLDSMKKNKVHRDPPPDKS
Summary of the method: as §1

Measured: log2 ratio of Biotin-Ahx-Ub-VS probe labelling

Chain of ATXN3 (P54252 whole entry): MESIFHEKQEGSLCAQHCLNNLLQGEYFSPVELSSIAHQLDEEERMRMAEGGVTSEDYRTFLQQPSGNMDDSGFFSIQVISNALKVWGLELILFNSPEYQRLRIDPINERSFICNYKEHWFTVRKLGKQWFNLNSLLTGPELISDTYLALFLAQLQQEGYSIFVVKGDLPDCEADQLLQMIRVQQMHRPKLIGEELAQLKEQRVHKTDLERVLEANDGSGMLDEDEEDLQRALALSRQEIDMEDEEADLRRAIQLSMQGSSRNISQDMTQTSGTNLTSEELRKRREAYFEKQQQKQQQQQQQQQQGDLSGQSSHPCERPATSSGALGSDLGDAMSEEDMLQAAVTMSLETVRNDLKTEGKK
Chain of OTUB1 (Q96FW1 whole entry): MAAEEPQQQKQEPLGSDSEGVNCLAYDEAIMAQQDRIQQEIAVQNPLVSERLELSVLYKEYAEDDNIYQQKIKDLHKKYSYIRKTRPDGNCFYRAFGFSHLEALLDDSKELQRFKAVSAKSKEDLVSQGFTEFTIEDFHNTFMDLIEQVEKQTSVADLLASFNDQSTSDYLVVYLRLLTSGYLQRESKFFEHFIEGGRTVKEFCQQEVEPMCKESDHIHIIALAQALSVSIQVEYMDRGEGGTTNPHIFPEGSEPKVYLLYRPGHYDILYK
Chain of EIF3H (O15372 whole entry): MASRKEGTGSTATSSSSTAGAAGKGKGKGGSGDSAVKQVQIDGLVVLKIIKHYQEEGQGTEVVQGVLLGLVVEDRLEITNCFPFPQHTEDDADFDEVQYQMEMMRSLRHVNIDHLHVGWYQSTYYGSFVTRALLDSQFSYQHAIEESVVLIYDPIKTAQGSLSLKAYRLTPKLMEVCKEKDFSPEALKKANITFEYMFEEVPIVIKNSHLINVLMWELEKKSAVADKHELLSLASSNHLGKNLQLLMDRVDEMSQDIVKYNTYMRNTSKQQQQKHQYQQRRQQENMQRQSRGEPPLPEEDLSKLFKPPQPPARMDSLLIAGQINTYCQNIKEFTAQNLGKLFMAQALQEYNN
Chain of EIF3F (O00303 whole entry): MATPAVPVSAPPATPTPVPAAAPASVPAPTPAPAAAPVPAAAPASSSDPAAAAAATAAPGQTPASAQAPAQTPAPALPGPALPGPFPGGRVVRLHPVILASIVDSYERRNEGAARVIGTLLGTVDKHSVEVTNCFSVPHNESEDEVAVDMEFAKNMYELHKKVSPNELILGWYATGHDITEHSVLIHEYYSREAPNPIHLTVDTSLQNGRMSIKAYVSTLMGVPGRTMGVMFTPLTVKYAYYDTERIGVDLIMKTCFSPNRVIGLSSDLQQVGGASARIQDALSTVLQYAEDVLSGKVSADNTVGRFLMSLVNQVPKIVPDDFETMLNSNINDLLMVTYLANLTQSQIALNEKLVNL

O=C(CCl)Nc1ccc(Cl)c(F)c1
active: [2] -1.07 | [3] -3.03 | [8] -1.33
inactive: [1] 0.149 | [4] -0.0742 | [5] 0.246 | [6] -0.175 | [7] -0.259 | [9] -0.992
